For orientation: viability means a read-out of living cells in per cent, often relative to untreated cells.

The nature of this assay: reducers of endogenous Her2 protein level, primary screen, SKBR3 breast tumor cells, AlphaScreen, ATP viability (AID 461).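 Note: percent of carrier control wells set as 100% viability.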 The conditions noted are these: 18-24 h, measured here: SKBR3 viability, ATP luminescence, at 10 µM. Background: Bead proximity is the source of the signal in Alpha formats.
For the compound `CCOC(=O)c1sc(NC(=O)c2c(C)nn(Cc3ccccc3)c2C)cc1C`, the viability worked out at 82.5%.

`Cc1nn(-c2nc3ccccc3s2)c(C)c1Oc1ccccc1O`: the viability is 102%.

For `Cc1cc(C)c2c(n1)nn1c(N3CCN(c4ccccc4C)CC3)cc(C)nc21`, the viability was 73.5%.

`COc1ccc(-c2noc(CCC(=O)NCCCN3CCC(Cc4ccccc4)CC3)n2)cc1`: the viability was determined as 87.5%.

On to `Cc1[nH]nc(N=CC2=C(O)CC(C)(C)CC2=O)c1-c1ccc(Cl)cc1`, for which the viability was 94.5%.

Consider `c1ccc2c(-c3nc(C4CCCCC4)no3)cc(-c3ccncc3)nc2c1`, for which the viability was 72.5%.

As to `CCCc1nc2ccccc2c(=O)n1NC(=O)c1c(O)c2cccc3c2n(c1=O)CCC3`, the viability was determined as 113%.

With `Cc1csc2ncc(C(=O)Nc3ccccc3Cl)c(=O)n12`, the viability was 87.5%.

For the compound `CN1CC=C2C(C#N)=C(N)C(C#N)(C#N)[C@H](c3cccc(Cl)c3)C2C1` (some centres undefined), the viability is 94%.

Consider `O=C(NC1CCc2ccccc21)C1CCN(S(=O)(=O)c2ccc(-n3cnnn3)cc2)CC1` (centres undefined), for which the viability was found to be 74.5%.

Take `N#CC(C(=O)C1CCCCC1)c1nc2ccccc2[nH]1` (centres undefined): the viability was 91.5%.

For `Cc1nc2ccccc2c(=O)n1NC(=O)c1c(O)c2c(n(CC(C)C)c1=O)CCCC2`, the viability turned out to be 88.5%.

Take `COc1ccc(Br)cc1C1N2CC3(C)CN1CC(C)(C2)C3=O` (centres undefined): the viability was 114%.

In the case of `CCn1cc(C(=O)OCC(=O)OC2CC(C)CCC2C(C)C)c(=O)c2ccc(C)nc21` (centres undefined), the viability was 94.5%.

For `CCCNC(=O)c1c(N)n(-c2cc(OC)cc(OC)c2)c2nc3ccccc3nc12`, the viability came out at 89%.

For the compound `CCCc1cc(-c2n[nH]c(C)c2-c2ccc(C(=O)OCC)o2)c(O)cc1O`, the viability turned out to be 78%.

In the case of `N#CC1=C(N)n2c(s/c(=C\c3ccco3)c2=O)=C(C#N)C1c1ccco1` (centres undefined), the viability is 100%.

Consider `CC1=C(C(=O)OC2CCCCC2)C(c2ccc(C)o2)C2=C(CC(C)(C)CC2=O)N1` (centres undefined), for which the viability worked out at 77.5%.

Take `O=C(Nc1sc2c(c1C(=O)NCc1ccco1)CCCC2)c1ccc2c(c1)OCO2`: the viability was found to be 89.5%.

For the compound `COc1ccc(CC(=O)NCc2cccs2)cc1`, the viability came out at 90%.

`COc1ccc(/C=N/n2cc(-c3ccc(OC)cc3)nc2N)cc1`: the viability amounted to 85%.

On to `CCn1c(CNc2ccc(OC)cc2)nnc1SCC(=O)c1ccc(OC)cc1`, for which the viability was found to be 110%.

Consider `Cc1ccccc1OCCCN1C(=O)C(=O)c2cccc(C)c21`, for which the viability amounted to 106%.

Regarding `CCOC(=O)c1sc(NC(=O)CSc2n[nH]c(-c3ccccc3)n2)c(C#N)c1C`, the viability is 122%.

Turning to `CCSc1nnc(NC(=O)c2ccccn2)s1`, the viability came out at 92%.

As for `CCOc1cccc(-n2nnnc2-c2ccc(OC)cc2)c1`, the viability worked out at 107%.

Take `O=C(NCc1ccco1)c1cc2c(s1)CSC2`: the viability is 97.5%.

In the case of `CC(=O)c1ccccc1Oc1nc(CN2CCOCC2)nc2scc(-c3cccs3)c12`, the viability was determined as 87.5%.

For the compound `C=CCn1c(N)c(C(=O)OC(C)(C)C)c2nc3ccccc3nc21`, the viability came to 102%.

With `CCOC(=O)c1sc(Nc2nc3c(OC)cccc3s2)nc1C`, the viability worked out at 81.5%.

`COc1ccc(N2CCN(Cc3cc(=O)oc4cc(C)c(Cl)c(C)c34)CC2)cc1`: the viability turned out to be 93.5%.

Consider `O=C(c1cc(-c2ccco2)nn1-c1cccc(Cl)c1)N1CCCCC1`, for which the viability stood at 111%.

For the compound `CCOC(=O)c1sc2nc(N3CCCC3)c3c(c2c1N)CC(C)(C)OC3`, the viability was 75.5%.

Turning to `CCC(Sc1nc2n[nH]c(C)c2c(=N)n1-c1cc(Cl)ccc1C)C(=O)N1CCOCC1` (centres undefined), the viability was determined as 92.5%.

Turning to `O=C(Nc1ccc(F)cc1)N(Cc1ccco1)Cc1cc2cc3c(cc2[nH]c1=O)OCO3`, the viability stood at 86.5%.

For the compound `N#CC1=C(SCC(=O)NC23CC4CC(CC(C4)C2)C3)NC(=O)C(C#N)C12CCCCC2` (centres undefined), the viability came to 74%.

As for `CCOC(=O)c1nnc2cc(-c3ccc(Br)cc3)nn2c1C`, the viability came to 76.5%.

`CCOC(=O)c1c(NC(=O)Cn2c(C)nc3ccccc32)sc2c1CCC2`: the viability came out at 107%.

With `COc1ccc(C2=NOC(C(=O)Nc3cc(Br)ccc3O)C2)cc1OC` (centres undefined), the viability amounted to 108%.

The record behind these values is PubChem BioAssay.
